Screening data as filed in PubChem.
Sampled rows, rich in hits. Any-hit rate of the full collection: about 8%.
HT1080 IDH1KD tx = qHTS for induction of synthetic lethality in tumor cells producing 2HG: qHTS for the HT-1080-IDH1KD cell line. HT-1080 IDH1 knockdown viability, ATP luminescence, 48 h. Potency, µM (series often up to 46.1 µM), inactives show at the top dose activity, negative = toxicity, hits mostly cytotoxic. actives 2% (n = 360,000);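 further: 0% = DMSO wells and -100% = cell-free medium wells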
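After a 2 h attachment period, IDH1KD HT-1080 cells took pin-transferred compound for 48 h at 37 °C; ATP-based luminescence after 10 min room-temperature reagent incubation reported viability.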
MCF10A rerep = A quantitative high throughput screen for small molecules that induce DNA re-replication in MCF 10a normal breast cells | MCF 10A DNA re-replication, Hoechst nuclear intensity, 48 h | AID 624296, 2012 | Potency, µM (doses to about 46.1 µM), inactives show at the top dose activity, positive = re-replication, usual class: activators | actives 2.9% (n = 350,000); further: % of control where 0% means no effect; nearly all actives have a fitted effect of over 50% in size
HT1080-NT tox = qHTS for induction of synthetic lethality in tumor cells producing 2HG: qHTS for the HT-1080-NT fibrosarcoma cell line; HT-1080-NT fibrosarcoma viability, CellTiter-Glo ATP luminescence, 48 h; AID 686970, 2013; actives 1.6% (n = 360,000); Potency, µM (series often up to 46.1 µM), for the others: at the highest dose activity, negative = less viability, hits mostly cytotoxic;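 further: NT is the 2HG producing partner of a matched IDH1 knockdown line; 0% = DMSO-treated cells and -100% = media-only wells without cells; nearly all actives have a fitted effect of over 55% in size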
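750 cells/well, RPMI + 5% FBS; 2 h settle, compound pin-transfer, 48 h at 37 degrees C. CellTiter-Glo 10 min RT, luminescence. Normalized to DMSO and media-only wells.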
KB-V1 cytotox = qHTS assay for MDR1-selective chemotherapeutics: Primary screen using the drug-selected MDR subline cells KB-V1 | KB-V1 MDR cells viability, CellTiter-Glo, 72 h | Potency, µM (top dose mostly 46.1 µM), actives largely listed as cytotoxic | actives 3.4% (n = 400,000); further: on the % scale 0 is the no-effect control and ±100 the full control effect; nearly all actives have a fitted effect of over 60% in size
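KB-V1 MDR subline cells in DMEM (phenol-red free, 10% FBS) exposed to compounds in qHTS concentration series for 72 h at 37 degrees C. Viability read by CellTiter-Glo luminescence; concentration-effect curves fitted after normalization and correction.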
KB-3-1 cytotox = qHTS assay for MDR1-selective chemotherapeutics: Primary screen using the parental adenocarcinoma cell KB-3-1; actives 1.4% (n = 400,000); Potency, µM (top dose mostly 46.1 µM), usual class: cytotoxic; AID 1347075, 2019; KB-3-1 viability, CellTiter-Glo ATP luminescence, 72 h; further: on the % scale 0 is the no-effect control and ±100 the full control effect; nearly all actives have a fitted effect of over 60% in size
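Cells are dispensed, compounds pinned in, plates held at 37 °C for 72 h, then CellTiter-Glo is added and luminescence read after 10 minutes. Cell line: parental KB-3-1 in phenol-red-free DMEM, 10% FBS.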
SW480 rereplic = A quantitative high throughput screen for small molecules that induce DNA re-replication in SW480 colon adenocarcinoma cells; SW480 DNA re-replication, Hoechst DNA content imaging, 48 h; actives 1.8% (n = 340,000); Potency, µM (highest dose often 46.1 µM), for inactives: at the highest dose re-replication activation, hits mostly activators; further: % of control where 0% means no effect; nearly all actives have a fitted effect of over 55% in size
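Treated cells incubate 48 hr (37 C, 5% CO2), are stained 40 min with Hoechst, and nuclear fluorescence is enumerated; a rise in nuclei with high DNA signal marks re-replication.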
Active calls of the source: *; i = inactive; ? = inconclusive; . = no result given; ! = not active in a repeat. The call rests on the fitted dose curve; in most records, active means well fitted curve in the direction sought with a large enough effect; inconclusive means small, poorly fitted or top-dose-only effect, or another doubt; inactive means no such curve, though single readings can be large; an effect the other way counts as inactive or inconclusive. Potency means the concentration at half of the fitted maximal effect.

SMILES	HT1080 IDH1KD tx	MCF10A rerep	HT1080-NT tox	KB-V1 cytotox	KB-3-1 cytotox	SW480 rereplic
COC(=O)CCCCC(=O)OC	3%	-14%	-2%	i	i	-46%
O=C1c2ccccc2OC2(C=Cc3ccccc3O2)N1Cc1ccccc1 (configuration not stated)	18µM*	13µM*	?	4.1µM*	?	?
N#Cc1cnn2c(-c3cccc(C(F)(F)F)c3)ccnc12	0%	0%	1%	i	i	25%
CCCc1nnc(NC(=O)c2cc3ccccc3oc2=O)s1	-1%	-8%	2%	i	i	?
O=C(CCSCc1ccc(Cl)cc1)NC1CCCC1	1%	6%	1%	i	i	-9%
CCCc1ccc(C(C)NC(=S)NC2CCCCC2)cc1 (configuration not stated)	-7%	21%	-11%	i	?	?
O=C(NCC(c1cccnc1)N1CCN(c2ccccc2)CC1)OCc1ccccc1 (configuration not stated)	3%	15%	11%	2.6µM*	i	-4%
CC(=O)c1ccc(NC(=O)c2cc(CC(C)C)nc3ccccc23)cc1	-11%	0.82µM*	1%	i	i	-2%
CCc1cccc(C)c1NC(=O)CSc1nc2c(c(=O)[nH]1)CCC2	.	.	.	i	i	.
CCN(CC)CCOC(=O)C1(c2ccc(OC)c(OC)c2)CCCC1	-7%	-2%	-15%	21µM*	i	-8%
CCCc1nc2oc3c(NCCN(C)C)ncnc3c2c2c1CCCC2	?	?	-19%	i	?	?
COc1ccc(C(=O)NNC(=O)c2ccccn2)cc1	18µM*	3%	21µM*	i	?	9%
O=c1c2ccccc2nc(/C=C/c2ccc([N+](=O)[O-])o2)n1CCCO	2.9µM*	4.5µM*	2.9µM*	?	5.8µM*	4.5µM*
CCOC(=O)Cn1c(=O)n(C2CCCCC2)c2nc(-c3ccc(OCC)cc3)nc(C(N)=O)c21	.	.	.	?	18µM*	.
COc1ccc2c(-c3ccc(OCCN4CCCCC4)cc3)c(-c3ccccc3OC)sc2c1	?	?	?	i	i	7%
CCCc1nc2sc3c(=O)n(N)cnc3c2c2c1CCCC2	8%	9%	-2%	?	i	0%
Cc1ccc(S(=O)(=O)N(CC(=O)Nc2ccc(Cl)c([N+](=O)[O-])c2)C2CCCCC2)cc1	-23%	?	-1%	4.6µM*	?	?
N#CCC1c2ccccc2CCN1C(=O)Nc1ccc(Cl)cc1 (configuration not stated)	-30%	1%	7%	i	i	-3%
Cc1ccc(SCC(=O)OCC(=O)NCC2CCCCC2)cc1C	1%	1%	-1%	i	i	-15%
Cc1cc(NC(=O)CSc2nc3ccccc3c(=O)n2C2CCCC2)no1	1.8µM*	1.3µM*	?	1.3µM*	?	1.3µM*
CC(C)c1ccc(NC(=O)[C@H](Cc2c[nH]c3ccccc23)NC(=O)[C@@H]2Cc3ccccc3CN2)cc1	-18%	21µM*	-14%	i	?	?
Cc1ccc(-n2cnc3c(=O)[nH]cnc32)cc1	11%	-26%	0%	9.2µM*	?	-1%
CC(C)c1nc2oc3c(NCc4ccccn4)ncnc3c2c2c1COC(C)(C)C2	-2%	-16%	14%	i	i	-1%
O=Cc1cn(-c2ccccc2)nc1-c1cc2c(ccc3ccccc32)oc1=O	10%	2.9µM*	12%	i	i	2%
CC(C)Cn1c2c(c(=O)[nH]c1=O)C(C(F)(F)F)(C(F)(F)F)N=C(CCC1CCCCC1)N2	?	16µM*	?	?	i	2%
SMILES	HT1080 IDH1KD tx	MCF10A rerep	HT1080-NT tox	KB-V1 cytotox	KB-3-1 cytotox	SW480 rereplic
Cc1cccc(N2CCN(Cc3ccoc3)CC2)c1C	?	21µM*	8%	i	i	?
CC1(C)Cc2ccccc2-c2nnc(SCc3ccccc3)n21	-12%	-4%	-6%	i	i	-4%
O=C1CN(C(=O)Cn2ncc(Cl)c(Cl)c2=O)c2ccccc2N1	4.1µM*	1.8µM*	4.6µM*	?	?	14%
Cc1cc(C)c2cccc(NC(=S)NC(=O)c3ccccc3)c2n1	2.8µM*	19%	2.5µM*	?	i	4.1µM*
COc1cccc2cc(C(=O)Nc3ccc(CC(=O)O)cc3)c(=O)oc12	.	.	.	i	i	.
COC1=CC(=O)CC(C)C12Oc1c(Cl)c(OC)cc(OC)c1C2=O (configuration not stated)	?	?	?	?	?	23µM*!
COc1cccc(CNC(=O)c2cc3c(=O)oc4ccc(C)cc4c3s2)c1	.	.	.	i	i	.
COc1ccc(C(=O)CC(Nc2ccc([N+](=O)[O-])cc2)c2ccc(OC)cc2)cc1 (configuration not stated)	?	?	-9%	10µM*	i	-2%
N#CCCn1cc(C(=O)CN2C(=O)NC3(CCc4ccccc43)C2=O)c2ccccc21 (configuration not stated)	-12%	.	-14%	i	i	.
COc1ccc(Cl)cc1NC(=O)CSC1=Nc2ccccc2C2=NC(CCC(=O)NCc3ccco3)C(=O)N12 (configuration not stated)	.	.	.	i	i	.
CCCCn1c(NS(=O)(=O)c2ccccc2)c(S(=O)(=O)c2ccc(C)cc2)c2nc3ccccc3nc21	-12%	?	-12%	?	12µM*	13µM*
CC(=NO)C1CCC2C3CCC4=CC(=NO)CCC4(C)C3C(O)CC12C (configuration not stated)	-9%	19%	-4%	21µM*	?	0%
